Out of some 340,000 compounds screened, about 800 (0.24%) were called active.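 Rule for the calls: active = activation above the mean over all tested compounds plus 3 SD (cut at about 30% in these data); inactive = the rest.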 Many of the other results were omitted from the sample, so actives are more common in it than they were.

The test deals with Troponin I, cardiac muscle (Homo sapiens) + Troponin T, cardiac muscle (Homo sapiens) + Troponin C, slow skeletal and cardiac muscles (Homo sapiens) (UniProt P19429+P45379+P63316). The test can be described thus: calcium sensitizers of cardiac thin filaments – biochemical, IANBD-TnC fluorescence, EC20 calcium, primary screen (AID 493008).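 Note: rise in fluorescence read as greater calcium sensitivity of cardiac thin filaments.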 Conditions: IANBD-labeled TnC RTF fluorescence at EC20 calcium; at 7.2 µM; hits give high values.
In the case of `CCCCC(=O)N/N=C/c1c(O)n(CC)c(=S)n(CC)c1=O`, the activation is 93.2% (active).

For `COc1ccccc1N=C1SCCCN1C`, the activation was -2.56% (inactive).

Turning to `O=C(N/N=C/c1c(O)n(Cc2ccccc2)c(=O)[nH]c1=O)c1ccccc1`, the activation is 0.31% (inactive).

Regarding `CN1CCc2cc3c(cc2[C@H]1[C@@H]1OC(=O)c2c1ccc1c2OCO1)OCO3`, the activation is 0.04% (inactive).

Consider `Cn1c(O)c(C=NCCCC(=O)O)c(=O)n(C)c1=O`, for which the activation is 2.93% (inactive).

The record behind these values is PubChem BioAssay AID493008 (The Scripps Research Institute Molecular Screening Center, 2010).
